Results from publication PMC7862700, “An all-to-all approach to the identification of sequence-specific readers for epigenetic DNA modifications on cytosine”.

Key:
Assay in all cases: DAPPL (digital affinity profiling via proximity ligation, sequencing); 10 mM Tris-HCl pH 7.5, 50 mM NaCl, 1 mM DTT, 4% glycerol, room temperature, 30 min; GST-TFs on glutathione beads, 16-mer random dsDNA library, 0.1% formaldehyde crosslink after washing; high values mean tight binding
FLI1 = target: T1, FLI1 (Homo sapiens, UniProt Q01543 1-452); conditions: protein: recombinant; tags: N-terminal GST; dsDNA, one strand shown
T1 sequence: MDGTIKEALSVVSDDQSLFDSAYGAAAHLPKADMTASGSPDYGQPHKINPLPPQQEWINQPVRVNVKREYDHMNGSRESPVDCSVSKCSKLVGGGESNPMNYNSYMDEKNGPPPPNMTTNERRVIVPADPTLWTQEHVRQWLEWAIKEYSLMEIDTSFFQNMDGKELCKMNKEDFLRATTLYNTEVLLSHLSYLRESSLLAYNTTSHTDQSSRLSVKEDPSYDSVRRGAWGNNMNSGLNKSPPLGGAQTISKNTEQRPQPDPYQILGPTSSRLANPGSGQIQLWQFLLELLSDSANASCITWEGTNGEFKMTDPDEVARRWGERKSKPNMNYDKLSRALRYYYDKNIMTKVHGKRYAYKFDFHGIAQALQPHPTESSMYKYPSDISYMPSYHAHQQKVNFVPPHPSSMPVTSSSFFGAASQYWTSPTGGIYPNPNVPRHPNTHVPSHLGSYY
How it was run: (§1)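 In yeast, human transcription factors were expressed with a GST fusion, then pulled down on glutathione beads and given DNA barcodes. Pooled with a tag-only sample, they were exposed to 200 nmole of a 16-mer random double-stranded DNA library (Tris/NaCl/DTT/glycerol buffer, room temperature, 30 min), washed, crosslinked with 0.1% formaldehyde, proximity-ligated using BsaI/T4 ligase for 1 h at 37 °C, PCR-amplified and read on an Illumina NextSeq500. Each hexamer's frequency of reads for a factor, divided by the matching frequency for the tag-only sample, gives the binding signal.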

ELK1 = target: T2, ELK1 (Homo sapiens, UniProt P19419 1-428); conditions: protein: recombinant; tags: N-terminal GST; dsDNA, one strand shown
T2 sequence: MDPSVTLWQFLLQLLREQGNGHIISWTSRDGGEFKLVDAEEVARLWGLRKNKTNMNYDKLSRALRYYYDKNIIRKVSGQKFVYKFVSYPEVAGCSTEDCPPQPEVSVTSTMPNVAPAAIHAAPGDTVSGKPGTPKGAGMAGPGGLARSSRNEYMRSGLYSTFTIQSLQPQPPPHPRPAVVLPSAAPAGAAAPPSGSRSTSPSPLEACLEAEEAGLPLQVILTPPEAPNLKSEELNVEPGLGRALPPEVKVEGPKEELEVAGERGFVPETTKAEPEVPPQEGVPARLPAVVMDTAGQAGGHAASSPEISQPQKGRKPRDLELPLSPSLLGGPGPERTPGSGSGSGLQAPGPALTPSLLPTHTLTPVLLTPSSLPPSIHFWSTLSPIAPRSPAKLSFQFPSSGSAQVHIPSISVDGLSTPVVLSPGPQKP
How it was run: as §1

GABPA = target: T3, GABPA (Homo sapiens, UniProt Q06546 1-454); conditions: protein: recombinant; tags: N-terminal GST; dsDNA, one strand shown
T3 sequence: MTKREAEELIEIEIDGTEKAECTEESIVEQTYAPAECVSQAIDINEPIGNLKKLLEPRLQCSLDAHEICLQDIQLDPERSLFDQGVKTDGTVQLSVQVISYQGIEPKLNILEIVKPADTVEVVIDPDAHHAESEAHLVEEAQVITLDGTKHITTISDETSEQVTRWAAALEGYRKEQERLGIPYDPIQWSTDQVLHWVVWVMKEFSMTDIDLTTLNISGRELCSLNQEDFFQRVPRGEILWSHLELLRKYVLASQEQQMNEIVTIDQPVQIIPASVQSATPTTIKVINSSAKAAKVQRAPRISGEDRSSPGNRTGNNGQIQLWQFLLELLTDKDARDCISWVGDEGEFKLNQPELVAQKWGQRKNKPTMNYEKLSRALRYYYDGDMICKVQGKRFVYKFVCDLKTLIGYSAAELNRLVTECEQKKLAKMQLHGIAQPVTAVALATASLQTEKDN
How it was run: as §1

ERG = target: T4, ERG (Homo sapiens, UniProt P11308 1-479); conditions: protein: recombinant; tags: N-terminal GST; dsDNA, one strand shown
T4 sequence: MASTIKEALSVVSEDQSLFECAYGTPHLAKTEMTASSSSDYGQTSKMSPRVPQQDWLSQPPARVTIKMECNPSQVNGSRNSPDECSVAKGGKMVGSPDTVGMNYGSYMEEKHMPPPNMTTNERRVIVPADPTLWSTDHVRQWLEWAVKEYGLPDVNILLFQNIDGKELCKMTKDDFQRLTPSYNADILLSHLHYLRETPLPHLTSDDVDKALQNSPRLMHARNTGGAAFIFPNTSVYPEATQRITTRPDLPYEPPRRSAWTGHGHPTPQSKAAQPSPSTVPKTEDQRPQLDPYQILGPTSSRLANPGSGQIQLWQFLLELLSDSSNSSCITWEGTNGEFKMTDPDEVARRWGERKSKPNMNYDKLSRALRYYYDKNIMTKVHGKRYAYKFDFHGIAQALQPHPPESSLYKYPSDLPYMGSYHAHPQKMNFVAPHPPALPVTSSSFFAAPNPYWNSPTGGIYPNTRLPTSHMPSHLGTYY
How it was run: as §1

ELF1 = ELF1 (Homo sapiens, UniProt P32519 1-619); conditions: protein: recombinant; tags: N-terminal GST; dsDNA, one strand shown
Sequence of ELF1 (P32519 whole entry): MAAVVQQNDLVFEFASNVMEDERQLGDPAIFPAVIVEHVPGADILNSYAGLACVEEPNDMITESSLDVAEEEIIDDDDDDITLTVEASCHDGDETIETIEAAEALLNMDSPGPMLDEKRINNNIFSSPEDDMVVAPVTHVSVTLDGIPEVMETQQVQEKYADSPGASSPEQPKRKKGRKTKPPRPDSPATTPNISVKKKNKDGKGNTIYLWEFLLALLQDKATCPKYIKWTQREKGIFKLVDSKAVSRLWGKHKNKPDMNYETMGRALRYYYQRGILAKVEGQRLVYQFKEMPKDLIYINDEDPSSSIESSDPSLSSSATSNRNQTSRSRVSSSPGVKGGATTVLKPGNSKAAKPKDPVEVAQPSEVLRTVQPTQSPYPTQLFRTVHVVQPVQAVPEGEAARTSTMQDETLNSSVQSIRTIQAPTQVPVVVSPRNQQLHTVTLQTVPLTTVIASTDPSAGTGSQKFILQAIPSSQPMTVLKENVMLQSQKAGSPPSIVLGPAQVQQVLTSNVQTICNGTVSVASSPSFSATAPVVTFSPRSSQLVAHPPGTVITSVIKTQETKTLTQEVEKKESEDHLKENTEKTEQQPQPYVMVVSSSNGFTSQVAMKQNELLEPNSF
How it was run: as §1

EHF = target: T5, EHF (Homo sapiens, UniProt Q9NZC4 1-300); conditions: protein: recombinant; tags: N-terminal GST; dsDNA, one strand shown
T5 sequence: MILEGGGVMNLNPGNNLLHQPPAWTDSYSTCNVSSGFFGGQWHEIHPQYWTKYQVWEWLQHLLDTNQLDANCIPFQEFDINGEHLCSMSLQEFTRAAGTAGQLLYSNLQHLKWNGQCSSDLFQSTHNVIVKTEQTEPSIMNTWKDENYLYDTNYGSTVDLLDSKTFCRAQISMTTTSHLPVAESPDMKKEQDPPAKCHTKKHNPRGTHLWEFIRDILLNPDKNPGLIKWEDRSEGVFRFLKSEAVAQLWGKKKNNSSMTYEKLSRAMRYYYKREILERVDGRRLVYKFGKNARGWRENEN
How it was run: as §1

SPI1 = SPI1 (Homo sapiens, UniProt P17947 1-270); conditions: protein: recombinant; tags: N-terminal GST; dsDNA, one strand shown
How it was run: as §1

SPIB = SPIB (Homo sapiens, UniProt Q01892 1-262); conditions: protein: recombinant; tags: N-terminal GST; dsDNA, one strand shown
Sequence of SPIB (Q01892 whole entry): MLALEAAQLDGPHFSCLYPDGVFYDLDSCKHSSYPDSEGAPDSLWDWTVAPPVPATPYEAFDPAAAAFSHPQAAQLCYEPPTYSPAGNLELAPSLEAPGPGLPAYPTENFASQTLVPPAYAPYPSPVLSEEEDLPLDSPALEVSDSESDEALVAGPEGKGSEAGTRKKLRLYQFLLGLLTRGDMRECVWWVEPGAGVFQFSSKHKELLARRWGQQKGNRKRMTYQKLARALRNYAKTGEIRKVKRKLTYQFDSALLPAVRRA
How it was run: as §1

ELK3 = target: T6, ELK3 (Homo sapiens, UniProt P41970 1-407); conditions: protein: recombinant; tags: N-terminal GST; dsDNA, one strand shown
T6 sequence: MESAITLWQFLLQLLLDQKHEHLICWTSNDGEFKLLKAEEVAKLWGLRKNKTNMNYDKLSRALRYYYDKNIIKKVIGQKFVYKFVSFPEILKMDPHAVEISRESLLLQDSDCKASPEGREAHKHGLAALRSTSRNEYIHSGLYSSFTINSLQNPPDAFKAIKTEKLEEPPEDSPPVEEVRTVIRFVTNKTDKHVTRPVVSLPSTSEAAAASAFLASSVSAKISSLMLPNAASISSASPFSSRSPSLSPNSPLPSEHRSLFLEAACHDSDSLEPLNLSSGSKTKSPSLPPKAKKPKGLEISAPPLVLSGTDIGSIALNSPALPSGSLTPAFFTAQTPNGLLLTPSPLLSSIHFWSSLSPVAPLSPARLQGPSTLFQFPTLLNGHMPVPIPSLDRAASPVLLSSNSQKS
How it was run: as §1

FEV = target: T7, FEV (Homo sapiens, UniProt Q99581 1-238); conditions: protein: recombinant; tags: N-terminal GST; dsDNA, one strand shown
T7 sequence: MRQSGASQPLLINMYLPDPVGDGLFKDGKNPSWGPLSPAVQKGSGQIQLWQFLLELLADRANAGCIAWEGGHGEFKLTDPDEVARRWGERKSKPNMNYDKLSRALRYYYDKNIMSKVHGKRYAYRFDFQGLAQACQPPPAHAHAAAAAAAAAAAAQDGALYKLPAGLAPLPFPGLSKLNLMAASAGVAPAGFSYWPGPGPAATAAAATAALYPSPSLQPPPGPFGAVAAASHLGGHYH
How it was run: as §1

ETV5 = ETV5 (Homo sapiens, UniProt P41161 1-510); conditions: protein: recombinant; tags: N-terminal GST; dsDNA, one strand shown
Sequence of ETV5 (P41161 whole entry): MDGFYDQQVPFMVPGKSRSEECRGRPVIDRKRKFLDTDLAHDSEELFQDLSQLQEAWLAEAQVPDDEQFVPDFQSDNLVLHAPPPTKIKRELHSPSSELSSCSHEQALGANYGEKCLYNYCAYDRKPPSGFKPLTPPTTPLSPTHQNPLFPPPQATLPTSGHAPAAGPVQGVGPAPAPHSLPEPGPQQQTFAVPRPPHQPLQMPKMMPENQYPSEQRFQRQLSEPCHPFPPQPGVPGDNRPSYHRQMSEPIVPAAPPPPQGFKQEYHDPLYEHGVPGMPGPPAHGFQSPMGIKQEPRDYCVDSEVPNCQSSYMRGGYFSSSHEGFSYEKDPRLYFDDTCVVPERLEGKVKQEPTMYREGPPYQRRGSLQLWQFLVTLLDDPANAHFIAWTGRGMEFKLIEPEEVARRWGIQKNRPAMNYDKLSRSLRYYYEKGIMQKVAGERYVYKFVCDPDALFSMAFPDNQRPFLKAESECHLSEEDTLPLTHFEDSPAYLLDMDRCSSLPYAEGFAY
How it was run: as §1

HSF1 = HSF1 (Homo sapiens, UniProt Q00613 1-529); conditions: protein: recombinant; tags: N-terminal GST; chain copies: 3; dsDNA, one strand shown
Sequence of HSF1 (Q00613 whole entry): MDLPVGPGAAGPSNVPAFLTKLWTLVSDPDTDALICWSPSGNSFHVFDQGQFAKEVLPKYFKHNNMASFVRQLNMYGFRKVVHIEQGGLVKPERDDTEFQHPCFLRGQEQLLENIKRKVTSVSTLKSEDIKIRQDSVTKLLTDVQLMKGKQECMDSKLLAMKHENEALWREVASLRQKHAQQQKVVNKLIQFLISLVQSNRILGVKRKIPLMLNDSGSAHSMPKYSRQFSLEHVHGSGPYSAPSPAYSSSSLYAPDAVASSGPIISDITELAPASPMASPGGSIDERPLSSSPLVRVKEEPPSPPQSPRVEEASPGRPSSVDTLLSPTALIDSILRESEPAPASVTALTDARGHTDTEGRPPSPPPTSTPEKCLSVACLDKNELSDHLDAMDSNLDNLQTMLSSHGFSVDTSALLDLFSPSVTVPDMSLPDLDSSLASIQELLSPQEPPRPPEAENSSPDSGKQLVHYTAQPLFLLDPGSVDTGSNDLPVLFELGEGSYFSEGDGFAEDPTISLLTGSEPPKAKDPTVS
How it was run: as §1

SPIC = target: T8, SPIC (Homo sapiens, UniProt Q8N5J4 1-248); conditions: protein: recombinant; tags: N-terminal GST; dsDNA, one strand shown
T8 sequence: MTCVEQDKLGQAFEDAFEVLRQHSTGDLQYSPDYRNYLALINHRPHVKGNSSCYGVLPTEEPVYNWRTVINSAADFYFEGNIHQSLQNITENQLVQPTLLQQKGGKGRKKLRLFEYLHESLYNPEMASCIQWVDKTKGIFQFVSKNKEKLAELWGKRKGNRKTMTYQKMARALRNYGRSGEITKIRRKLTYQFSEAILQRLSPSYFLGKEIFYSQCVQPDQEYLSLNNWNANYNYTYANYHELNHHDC
How it was run: as §1

ELF4 = ELF4 (Homo sapiens, UniProt Q99607 1-663); conditions: protein: recombinant; tags: N-terminal GST; dsDNA, one strand shown
Sequence of ELF4 (Q99607 whole entry): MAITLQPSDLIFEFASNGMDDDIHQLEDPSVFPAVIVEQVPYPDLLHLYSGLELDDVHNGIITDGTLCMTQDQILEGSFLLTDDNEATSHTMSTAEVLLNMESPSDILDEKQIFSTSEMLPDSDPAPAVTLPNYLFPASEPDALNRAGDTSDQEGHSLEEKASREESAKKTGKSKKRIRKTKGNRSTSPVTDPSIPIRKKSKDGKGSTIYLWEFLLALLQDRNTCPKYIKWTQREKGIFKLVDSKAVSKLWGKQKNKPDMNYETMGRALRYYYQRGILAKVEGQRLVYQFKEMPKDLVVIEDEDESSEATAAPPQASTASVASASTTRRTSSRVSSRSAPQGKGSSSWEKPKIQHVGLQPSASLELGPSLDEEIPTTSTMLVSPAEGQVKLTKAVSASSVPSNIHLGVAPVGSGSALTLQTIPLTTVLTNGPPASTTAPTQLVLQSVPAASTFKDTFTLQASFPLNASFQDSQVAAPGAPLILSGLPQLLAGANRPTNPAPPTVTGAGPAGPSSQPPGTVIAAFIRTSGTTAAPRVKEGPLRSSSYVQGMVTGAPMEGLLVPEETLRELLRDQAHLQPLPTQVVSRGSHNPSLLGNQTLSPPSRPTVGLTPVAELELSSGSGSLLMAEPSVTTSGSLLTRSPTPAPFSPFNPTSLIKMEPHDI
How it was run: as §1

ELK4 = target: T9, ELK4 (Homo sapiens, UniProt P28324-2 1-405); conditions: protein: recombinant; tags: N-terminal GST; dsDNA, one strand shown
T9 sequence: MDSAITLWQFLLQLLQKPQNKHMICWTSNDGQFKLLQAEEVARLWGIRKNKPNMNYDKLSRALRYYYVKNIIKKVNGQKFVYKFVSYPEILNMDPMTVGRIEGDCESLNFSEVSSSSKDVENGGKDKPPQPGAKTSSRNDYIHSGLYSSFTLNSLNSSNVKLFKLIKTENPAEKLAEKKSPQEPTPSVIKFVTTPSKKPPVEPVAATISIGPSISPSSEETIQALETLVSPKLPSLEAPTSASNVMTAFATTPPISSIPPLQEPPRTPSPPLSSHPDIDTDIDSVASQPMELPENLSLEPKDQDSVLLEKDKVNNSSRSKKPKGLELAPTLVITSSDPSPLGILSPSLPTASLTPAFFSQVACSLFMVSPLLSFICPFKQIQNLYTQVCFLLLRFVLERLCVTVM
How it was run: as §1

ETV2 = target: T10, ETV2 (Homo sapiens, UniProt O00321 1-342); conditions: protein: recombinant; tags: N-terminal GST; dsDNA, one strand shown
T10 sequence: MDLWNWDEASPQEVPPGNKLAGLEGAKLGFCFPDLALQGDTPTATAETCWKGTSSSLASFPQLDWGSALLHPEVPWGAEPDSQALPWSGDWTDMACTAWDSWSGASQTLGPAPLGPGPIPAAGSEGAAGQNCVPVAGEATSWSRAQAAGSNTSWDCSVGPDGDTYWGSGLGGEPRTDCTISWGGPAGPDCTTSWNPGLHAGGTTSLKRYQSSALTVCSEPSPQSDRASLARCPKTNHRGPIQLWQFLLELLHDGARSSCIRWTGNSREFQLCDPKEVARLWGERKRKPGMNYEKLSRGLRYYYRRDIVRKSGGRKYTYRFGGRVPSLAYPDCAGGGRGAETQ
How it was run: as §1

ELF3 = target: T11, ELF3 (Homo sapiens, UniProt P78545 1-371); conditions: protein: recombinant; tags: N-terminal GST; dsDNA, one strand shown
T11 sequence: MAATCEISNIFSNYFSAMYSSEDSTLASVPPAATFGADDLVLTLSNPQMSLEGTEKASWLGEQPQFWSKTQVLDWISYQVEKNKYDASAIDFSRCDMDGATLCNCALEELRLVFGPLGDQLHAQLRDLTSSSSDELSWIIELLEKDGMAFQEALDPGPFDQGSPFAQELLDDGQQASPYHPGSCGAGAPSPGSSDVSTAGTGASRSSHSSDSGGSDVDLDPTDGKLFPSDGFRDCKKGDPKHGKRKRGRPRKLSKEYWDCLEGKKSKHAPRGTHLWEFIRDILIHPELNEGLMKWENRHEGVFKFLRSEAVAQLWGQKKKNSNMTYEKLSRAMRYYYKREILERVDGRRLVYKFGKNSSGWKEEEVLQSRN
How it was run: as §1

CRX = CRX (Homo sapiens, UniProt O43186 1-299); conditions: protein: recombinant; tags: N-terminal GST; dsDNA, one strand shown
Sequence of CRX (O43186 whole entry): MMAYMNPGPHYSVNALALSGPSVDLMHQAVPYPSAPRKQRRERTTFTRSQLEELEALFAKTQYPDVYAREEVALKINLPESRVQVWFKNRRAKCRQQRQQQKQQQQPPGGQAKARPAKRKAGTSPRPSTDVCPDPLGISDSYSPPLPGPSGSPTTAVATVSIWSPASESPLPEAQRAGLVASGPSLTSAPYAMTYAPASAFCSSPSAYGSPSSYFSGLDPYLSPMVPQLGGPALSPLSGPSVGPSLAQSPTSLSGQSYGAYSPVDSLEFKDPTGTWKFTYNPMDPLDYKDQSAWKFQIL
How it was run: as §1

ETV1 = ETV1 (Homo sapiens, UniProt P50549 1-477); conditions: protein: recombinant; tags: N-terminal GST; dsDNA, one strand shown
Sequence of ETV1 (P50549 whole entry): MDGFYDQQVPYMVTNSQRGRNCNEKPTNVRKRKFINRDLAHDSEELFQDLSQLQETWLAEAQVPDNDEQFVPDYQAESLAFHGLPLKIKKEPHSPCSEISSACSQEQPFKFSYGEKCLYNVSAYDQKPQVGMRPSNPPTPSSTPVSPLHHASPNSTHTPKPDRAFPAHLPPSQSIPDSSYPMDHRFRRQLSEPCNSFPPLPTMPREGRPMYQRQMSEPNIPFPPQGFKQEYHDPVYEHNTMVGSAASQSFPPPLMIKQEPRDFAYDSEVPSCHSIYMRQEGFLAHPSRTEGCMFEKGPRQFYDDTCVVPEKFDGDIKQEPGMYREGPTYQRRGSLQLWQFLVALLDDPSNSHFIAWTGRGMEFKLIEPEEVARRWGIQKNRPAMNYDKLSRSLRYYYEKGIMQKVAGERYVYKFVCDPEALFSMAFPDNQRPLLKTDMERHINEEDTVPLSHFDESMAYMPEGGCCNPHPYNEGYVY
How it was run: as §1

## CCTTAA
FLI1
  binding signal: 1.38 fold enrichment (6-mer frequency, TF over GST control)
ELK1
  binding signal: 1.24 fold enrichment (6-mer frequency, TF over GST control)
GABPA
  binding signal: 1.27 fold enrichment (6-mer frequency, TF over GST control)
ERG
  binding signal: 1.31 fold enrichment (6-mer frequency, TF over GST control)
ELF1
  binding signal: 1.35 fold enrichment (6-mer frequency, TF over GST control)
EHF
  binding signal: 1.34 fold enrichment (6-mer frequency, TF over GST control)
SPI1
  binding signal: 1.4 fold enrichment (6-mer frequency, TF over GST control)
SPIB
  binding signal: 1.45 fold enrichment (6-mer frequency, TF over GST control)
ELK3
  binding signal: 1.2 fold enrichment (6-mer frequency, TF over GST control)
FEV
  binding signal: 1.33 fold enrichment (6-mer frequency, TF over GST control)
ETV5
  binding signal: 1.25 fold enrichment (6-mer frequency, TF over GST control)
HSF1
  binding signal: 1.62 fold enrichment (6-mer frequency, TF over GST control)
SPIC
  binding signal: 1.22 fold enrichment (6-mer frequency, TF over GST control)
ELF4
  binding signal: 1.3 fold enrichment (6-mer frequency, TF over GST control)
ELK4
  binding signal: 1.27 fold enrichment (6-mer frequency, TF over GST control)
ETV2
  binding signal: 1.35 fold enrichment (6-mer frequency, TF over GST control)
ELF3
  binding signal: 1.37 fold enrichment (6-mer frequency, TF over GST control)
CRX
  binding signal: 2.17 fold enrichment (6-mer frequency, TF over GST control)
ETV1
  binding signal: 1.34 fold enrichment (6-mer frequency, TF over GST control)
